Source: PubChem BioAssay (EPA / NIEHS)
Records with an inconclusive call do not appear. Active and inactive are the calls of the source. Rule for the calls: active = hit-call score of the fitted dose curve at least 0.9, where 1 is the maximum; inconclusive = response in the unintended direction; inactive = score below 0.9.

System: not listed separately
Experiment: TOX21_p53_BLA_p5_viability: Viability Assessment in the Tox21 HCT-116 p53 Agonism Beta-lactamase Assay, Phase 5 (AID 2283600)
In short: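 Compounds, pinned from DMSO at 217-fold dilution, were left on the cells for 16 h. The viability endpoint was ATP content measured by CellTiter-Glo luminescence, where falling signal reflects cytotoxicity.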
With `CCCCC(CC)COP(=O)(OCC(CC)CCCC)OCC(CC)CCCC` (stereo not given) the outcome was “inactive”. For `COC(=O)CCCC(=O)OC`, the outcome was “inactive”. For `CCCCCCC(CCCCCCCCCCC(=O)OCC(COC(C)=O)OC(C)=O)OC(C)=O` (stereo not given), the outcome was “inactive”. For `CC(C)(C)c1ccccc1`, the outcome was “inactive”. For `CC1(C)C(=O)NC(=O)N1CO`, the outcome was “inactive”. With `CS(=O)(=O)c1ccc([C@@H](C[C@H]2CCC(=O)C2)C(=O)Nc2cnccn2)cc1Cl` the outcome was “inactive”. For `CO[C@@H]1COCC[C@@H]1N[C@@H]1CC[C@@](C(=O)N2CCc3ncc(C(F)(F)F)cc3C2)(C(C)C)C1`, the outcome was “inactive”. With `OCC(CO)n1cnc(-c2ccc(F)cc2)c1-c1ccnc(Oc2ccccc2)n1` the outcome was “inactive”. In the case of `CN(C)CCCN(C)CCCN(C)C`, the outcome is reported as “inactive”. For `CN(C)C(=O)NC1(c2ccccc2)CCN(CC[C@@]2(c3ccc(F)c(F)c3)CN(C(=O)c3ccccc3)CCO2)CC1`, the outcome was “inactive”. For `NC(=Nc1ccccc1)Nc1ccccc1`, the outcome was “inactive”. With `COc1ccc(OC(F)(F)F)cc1CN[C@H]1CCCN[C@H]1c1ccccc1` the outcome was “inactive”. In the case of `Cc1cc(SC2=C(O)C[C@@](CCc3ccc(N)cc3)(C(C)C)OC2=O)c(C(C)(C)C)cc1CO`, the outcome is reported as “inactive”. With `CCCCCCCCCC[N+](C)(C)[O-]` the outcome was “inactive”.

Biological target: Cellular tumor antigen p53 (Homo sapiens) (UniProt P04637)
Sequence (P04637 whole entry, looked up): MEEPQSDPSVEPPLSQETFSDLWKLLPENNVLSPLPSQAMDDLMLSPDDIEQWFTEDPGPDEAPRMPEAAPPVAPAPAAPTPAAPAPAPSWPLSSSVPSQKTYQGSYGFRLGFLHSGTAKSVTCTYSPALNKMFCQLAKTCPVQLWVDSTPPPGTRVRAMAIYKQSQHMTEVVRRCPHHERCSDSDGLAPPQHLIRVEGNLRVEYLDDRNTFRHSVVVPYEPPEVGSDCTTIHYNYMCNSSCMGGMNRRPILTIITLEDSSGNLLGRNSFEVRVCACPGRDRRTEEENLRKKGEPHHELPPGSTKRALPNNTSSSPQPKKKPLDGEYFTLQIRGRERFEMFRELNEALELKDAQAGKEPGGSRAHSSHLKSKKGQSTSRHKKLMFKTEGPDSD
Experiment: TOX21_p53_BLA_p4_ratio: Tox21 HCT-116 p53 Agonism Beta-lactamase Assay, Ratio, Phase 4 (AID 2283601)
In short: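 Signal is the blue/green (460nm/530nm) ratio of cleaved versus uncleaved CCF4-AM substrate, read after 2 h substrate loading. Cells were HCT116 carrying the p53-responsive beta-lactamase reporter, dosed 16 h at 37C, 5% CO2; CellTiter-Glo measured in parallel.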
With `COc1ccc(C(=O)Nc2nc3ccccc3c(NCc3ccccc3)c2C#N)cc1` the AC50 was 72.8 µM (active). With `CC1=C(C)S(=O)(=O)CCS1(=O)=O` the outcome was “inactive”. With `COC(=O)CCCC(=O)OC` the outcome was “inactive”. For `CCCCCCC(CCCCCCCCCCC(=O)OCC(COC(C)=O)OC(C)=O)OC(C)=O` (stereo not given), the outcome was “inactive”. For `C=CCCCCCCCCCCCC`, the outcome was “inactive”. For `CC(=O)S[C@H](C(=O)N[C@H]1Cc2ccccc2[C@H]2CCC[C@@H](C(=O)O)N2C1=O)C(C)C`, the outcome was “inactive”. With `CCCCc1nc2cccnc2n1Cc1ccc(-c2ccccc2-c2nnn[nH]2)cc1` the outcome was “inactive”. In the case of `CC(C)c1cccc(C(C)C)c1NC(=O)NS(=O)(=O)c1cc(C(C)(C)O)co1`, the outcome is reported as “inactive”. With `CC1(C)C(=O)NC(=O)N1CO` the outcome was “inactive”. In the case of `CS(=O)(=O)c1ccc([C@@H](C[C@H]2CCC(=O)C2)C(=O)Nc2cnccn2)cc1Cl`, the outcome is reported as “inactive”. With `CN(C)CCCN(C)CCCN(C)C` the outcome was “inactive”. With `CN(C)C(=O)NC1(c2ccccc2)CCN(CC[C@@]2(c3ccc(F)c(F)c3)CN(C(=O)c3ccccc3)CCO2)CC1` the outcome was “inactive”. For `NC(=Nc1ccccc1)Nc1ccccc1`, the outcome was “inactive”. For `COc1ccc(OC(F)(F)F)cc1CN[C@H]1CCCN[C@H]1c1ccccc1`, the AC50 was 82.3 µM (active). With `O=[Si]=O` the outcome was “inactive”. For `CCCCCCCCCC[N+](C)(C)[O-]`, the outcome was “inactive”.
